Screens: PubChem, several laboratories
Most compounds without a hit are left out; they make up all but 3.8% or so of the library.
Mot1-301 SUMO = inhibitors of SUMOylation pathway: yeast Mot1-301 growth rescue. actives 1% (n = 320,000). AID 2716. S. cerevisiae Mot1-301 growth rescue, ATP luminescence, 38.5C; percent above DMSO median, 100 means doubled. growth rescue, % at 18.8 µM;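 active = every valid replicate shows activation above 250% relative to neutral control wells; inactive = the rest, any valid replicate at or below 250%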;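 note: OY570 slx delta 5 strain wells were the positive control but not used for scaling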
FAS-TE inh = blocks the thioesterase domain of human fatty acid synthase | P49327 | recombinant FAS-TE, OMFH fluorogenic substrate, fluorescence endpoint | inhibition, % at 15 µM | actives 0.67% (n = 360,000) | AID 602261;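 active = compounds whose normalised, plate-corrected inhibition of enzyme fluorescence in the single-dose primary screen is 50% or more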;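 note: 0% = DMSO with enzyme and 100% = substrate without enzyme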
Yeast superoxide = lowers age-related superoxide in aged yeast cells. AID 2690. actives 0.18% (n = 330,000). superoxide response (% of plate mean), % at 10 µM. S. cerevisiae aged cells, superoxide DHE fluorescence; active compounds read low;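 active = superoxide response under a set limit, about three screen SD below normal, cut at about 65% in these data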;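 note: yeast aged for seven days with compound at 30 °C before DHE staining; 100% = average MFI of all compound-treated wells on the plate with controls excluded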
H9c2 protect = myocardial damage modulation in H9c2 cells. protection from H2O2 cell death, % at 20 µM. H9c2 cardiomyocytes, H2O2 injury protection, ATPLite, 2 h. actives 0.63% (n = 360,000);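 active = compounds giving at least 50% protection of heart cells from peroxide-induced death in the single-dose screen, raw or plate-pattern-corrected value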;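 note: 0% = DMSO wells with peroxide and 100% = DMSO wells without peroxide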
MPTP block = blocks calcium-induced mitochondrial swelling; inhibition, % at 10 µM; AID 602449; actives 1.4% (n = 360,000); isolated mouse mitochondria, Ca2+ swelling absorbance, 30 min;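 active = inhibition of 50% or more, scaled per plate between neutral and stimulator controls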;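 note: 0% = DMSO wells given calcium and 100% = 1 mM EGTA wells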
aDG glyco up = increases alpha dystroglycan glycosylation. Pro5-aDG cells, alpha-DG glycosylation AlphaScreen (IIH6); 0% Pro5, 100% B10-LARGE cell signal. activation, % at 10 µM. actives 0.22% (n = 360,000). AID 624168;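 active = activation of at least 8% versus controls, or a plate z-score of at least 8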;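 note: Pro5 are CHO cells carrying HIG-tagged alpha-DG that lacks glycosylation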
Yeast Mot1 SUMO = SUMO pathway inhibitors in yeast Mot1-301 growth; shares compounds with Mot1-301 SUMO; S. cerevisiae Mot1-301 galactose growth, ATP luminescence, 24 h; -100 = growth of slx-deleted rescue strain; growth activity, percent, % at 42 µM; 2,300 tested, under 10 active;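 active = Signal drops as the depositor expects, and the fitted half-maximal dose is no more than ten times the top valid tested dose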;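 note: more negative values mean stronger growth rescue toward the control strain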
Starred values were filed as active, the others as inactive; x = not tested or not shown; + = active, no number; [ ] = another dose, or the depositor's remark.

SMILES | Mot1-301 SUMO | FAS-TE inh | Yeast superoxide | H9c2 protect | MPTP block | aDG glyco up | Yeast Mot1 SUMO
COc1cc(OC)cc(OC(=O)c2ccc3c(=O)n4c(nc3c2)CCC4)c1 | 359* | 4 | 111 | 0 | 0 | 0 | 0
COC(=O)C[C@@H]1C=C[C@H](NC(=O)Nc2cc(F)ccc2F)[C@@H](CO)O1 | x | x | x | x | -1 | 0 | x
COc1ccc(C(=O)N/C(=C\c2cn(C)c3ccccc23)C(=O)OCCN(C)C)cc1 | 507* | -6 | 99 | 9 | 4 | 0 | 0
CCn1c(SCC(N)=O)nnc1-c1cc2c(C)nn(-c3ccccc3)c2s1 | + | -5 | 106 | 13 | -1 | 0 | 0
O=S(=O)(NCc1ccc(Cl)cc1)c1cnc[nH]1 | + | -5 | 97 | -1 | -2 | 0 | 1
CN(C)C(=O)CSc1nc2ccc(N3C(=O)c4ccccc4C3=O)cc2s1 | 562* | -9 | 117 | 3 | 1 | 0 | 0
Cc1nn(-c2ccc(F)cc2)c(Cl)c1C(=O)NCC1CCCO1 (stereo not given) | 7 | -4 | 88 | -1 | -1 | 0 | x
O=C(O)CCc1ccc(-c2ccccc2)n1NC(=O)c1cccs1 | 670* | 0 | 109 | 1 | -4 | 0 | 1
O=S(=O)(NCc1cccc(C(F)(F)F)c1)NCc1ccccc1F | + | 22 | 107 | 0 | 6 | 0 | 1
OC(c1ccc(F)c(F)c1)c1ncc(-c2cccc(F)c2)[nH]1 (stereo not given) | x | 4 | x | -9 | -1 | 0 | x
CCC(C)CCCCNC1=NCCS1 (stereo not given) | -11 | -110 | 88 | -8 | 1 | 1 | x
O=[N+]([O-])c1ccc(N2CCN(C(=S)Nc3ccccc3)CC2)cc1 | -1 | -1 | 99 | -2 | 0 | 1 | x
CN(C(=O)C1CCCN(c2ncnc3c2nc2n3CCCCC2)C1)c1cccc(Cl)c1 (stereo not given) | -5 | -4 | 113 | 3 | 0 | 0 | x
CCN(CC)S(=O)(=O)c1cccc(C(=O)NCC2CCCCC2)c1 | 416 | 6 | 90 | -5 | 1 | 0 | x
CCOC1=C2CN(S(=O)(=O)c3ccc(C)cc3)[C@H](c3ccc(CC)cc3)C[C@@H]2N(S(=O)(=O)c2ccc(C)cc2)[C@H](c2ccccc2)C1 | x | 18 | x | -10 | 0 | 2 | x
CC1=C(C(=O)N2CCOCC2)CC(CC(=O)NCc2cccc3ccccc23)C(=O)N1Cc1ccccc1 (stereo not given) | x | -3 | x | 5 | 0 | 0 | x
C/C(=N\N=C(/N)SC1CC(=O)N(c2cccc(Cl)c2)C1=O)c1cccs1 (stereo not given) | 374* | 22 | 97 | -3 | 2 | 0 | -1
Cc1ccccc1NN=Nc1nc2c([nH]1)c(=O)n(C)c(=O)n2C | -17 | -11 | 105 | 3 | 0 | 0 | x
Cn1cc(CNC(=O)C2CCC(=O)N(Cc3ccc(Cl)cc3)C2)cn1 (stereo not given) | 2 | -6 | 92 | 2 | -2 | 0 | x
CN1c2ccccc2-c2nc3ccccc3n2C1c1ccncc1 (stereo not given) | 635* | -5 | 144 | 5 | -1 | 0 | 0
CC(C)(C)C1=Nn2c(nnc2-c2ccco2)SC1 | -9 | -4 | 98 | 2 | -1 | 0 | x
O=C(NCC(=O)N1CCN(S(=O)(=O)c2ccccc2C(F)(F)F)CC1)c1sc2ccccc2c1Cl | -19 | -1 | 102 | -6 | 2 | 0 | x
CCN(CC)C(=S)Nc1ccc(OC(F)F)cc1 | 3 | -4 | 100 | -8 | 1 | 0 | x
O=C(NCC1CCCO1)C(=O)N/N=C\c1ccc2c(c1)OCO2 (stereo not given) | 6 | -3 | 99 | 3 | 0 | 0 | x
N#Cc1ccc(/C=C/C(=O)c2ccco2)cc1 | 718* | -3 | 97 | -5 | -1 | 0 | -1
SMILES | Mot1-301 SUMO | FAS-TE inh | Yeast superoxide | H9c2 protect | MPTP block | aDG glyco up | Yeast Mot1 SUMO
Cc1ccc2nc(N3CCN(c4cccc(C)c4C)CC3)c3nnnn3c2c1 | -10 | 9 | 94 | 2 | 2 | 0 | x
CCN1C(=NCC(C)C)N[C@@H](c2cccc(C(F)(F)F)c2)C(C(=O)OC)=C1C | 779* | -6 | 98 | -1 | -1 | 0 | 0
COC1=CC(C)C2CC3OC(=O)CC4C(C)=C(OC)C(=O)C(C2(C)C1=O)C34C (stereo not given) | x | -5 | x | 1 | 0 | 0 | x
O=C1c2ccccc2C(=O)N1CCSc1nc2ccccc2c(=O)n1CCCN1CCOCC1 | -33 | 20 | 100 | 22 | 0 | 0 | x
COc1ccc(Cc2nnc(NCCO)[nH]c2=O)cc1 | 446* | -6 | 107 | 4 | -1 | 0 | 0
CCCC(=O)Nc1nnc([C@H]2C[C@H](O)[C@@H](CO)O2)s1 | x | -7 | x | 5 | 0 | 0 | x
CCCCn1c(=O)[nH]c(=O)c2c1nc(COc1ccc(C#N)cc1)n2CCC | 404* | 1 | 96 | 6 | 0 | 0 | 1
COc1ccc(CC(=O)OC(C)C(=O)Nc2c(C)n(C)n(-c3ccccc3)c2=O)cc1OC (stereo not given) | 6 | -10 | 101 | 10 | -2 | 0 | x
COc1ccc(-n2nc(C(=O)NCC(=O)N3CCCC3)c3ccccc3c2=O)c(OC)c1 | + | -5 | 103 | -5 | 0 | 0 | 1
O=C(Nc1ccc(F)cc1F)N1CCCN(c2ccc(C(F)(F)F)cn2)CC1 | 548* | 0 | 110 | -7 | 2 | 0 | -1
Cc1sc(NC(=O)CSC2=NCCS2)nc1-c1ccccc1 | 722* | -2 | 91 | 5 | -2 | 0 | -1
Cc1ccc(NC(=O)C(=O)NCC2CCCN2S(=O)(=O)c2cccs2)cc1 (stereo not given) | 464* | 5 | 102 | -5 | -2 | 0 | 0
CCCCn1c2nc3ccccc3nc2c2c(=O)n(CCC)cnc21 | 731* | 2 | 100 | 13 | 0 | 0 | 0
CC1CCN(c2ccc([N+](=O)[O-])cc2C(=O)N2CCOCC2)CC1 | 3 | -2 | 76 | -8 | 0 | 0 | x
CC(=O)NC(c1ccc(C(C)C)cc1)c1c(O)ccc2ccccc12 (stereo not given) | -12 | 10 | 102 | -14 | 17 | 0 | x
C=CCN(C(=O)CNC(=O)c1ccco1)C(C(=O)NC1CCCCC1)c1ccccc1 (stereo not given) | 737* | -3 | 93 | 21 | 7 | 1 | 0
COc1ccc(-n2c(SCC(=O)N3CCCCC3)nc3ccccc3c2=O)cc1 | x | 0 | x | 0 | 0 | 0 | x
